TDP1 cell CPT – qHTS for Inhibitors of human tyrosyl-DNA phosphodiesterase 1 (TDP1): qHTS in cells in presence of CPT | chicken DT40 Tdp1-/-;hTDP1 cells + 20 nM CPT, ATP luminescence, 48 h | 420,000 tested, 12% active | Potency, µM (series often up to 46.2 µM), hits mostly inhibitors; further: nearly all actives have a fitted effect of over 55% in size
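Cell growth measured by CellTiter-Glo luminescence after a minimum 48 h, 37 C compound exposure with 20 nM CPT in Tdp1-knockout DT40 cells stably expressing hTDP1, seeded 400/well; qHTS titration format.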
TDP1 cell noCPT – qHTS for Inhibitors of human tyrosyl-DNA phosphodiesterase 1 (TDP1): qHTS in cells in absence of CPT. DT40 Tdp1-/- hTDP1 cells, no CPT, ATP luminescence, 48 h. 420,000 tested, 15% active. AID 686978, 2013. Potency, µM (series often up to 46.2 µM), actives largely listed as inhibitors; further: nearly all actives have a fitted effect of over 55% in size
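Readout: luminescence from CellTiter-Glo after 30 min in the dark at RT. Cells: DT40 Tdp1-/- with stable hTDP1, 400/well. Exposure: compounds alone, ≥48 hr, 37 °C.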
HT1080 IDH1KD tx – qHTS for induction of synthetic lethality in tumor cells producing 2HG: qHTS for the HT-1080-IDH1KD cell line. HT-1080 IDH1 knockdown viability, ATP luminescence, 48 h. Potency, µM (highest dose often 46.1 µM), most hits filed as cytotoxic. 360,000 tested, 2% active. AID 686971, 2013
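Knockdown cells (IDH1KD HT-1080) received compounds 2 h after plating at 750 cells/well and were kept 48 h at 37 °C in 5% FBS RPMI. A CellTiter-Glo luminescence read gave % activity for curve fitting.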
IL1B secr inh – qHTS for Inhibitors of Inflammasome Signaling: IL-1-beta AlphaLISA Primary Screen; THP-1 LPS/ATP IL-1B secretion, AlphaLISA, 16 h; active compounds read low; 360,000 tested, 4.7% active; activity change, % at 57.5 µM; in the data active means activity change below about -50%; inconclusive means mostly about -30% to -49%
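Secreted IL-1B measured by AlphaLISA bead assay after 16 h compound exposure of THP-1 cells; compounds (final up to 57.5 uM) added 1 h before LPS (250 ng/mL) and ATP (1.25 mM) stimulation; lower signal means less secretion.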
HT1080NT lethal – qHTS for induction of synthetic lethality in tumor cells producing 2HG: qHTS for the HT-1080-NT fibrosarcoma cell line. Potency, µM (doses to about 46.1 µM), most hits filed as cytotoxic. 360,000 tested, 1.6% active. HT-1080-NT fibrosarcoma viability, CellTiter-Glo ATP luminescence, 48 h. AID 686970, 2013;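 further: NT is the 2HG producing partner of a matched IDH1 knockdown line; nearly all actives have a fitted effect of over 55% in size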
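HT-1080-NT fibrosarcoma cells (2HG-overproducing), 750 cells/well in RPMI with 5% FBS, dosed after 2 h and incubated 48 h at 37C. CellTiter-Glo luminescence normalized to DMSO and no-cell wells; concentration-response curves fitted and classed.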
Numbers stand for hits; 0 = inactive; ? = inconclusive; - = not tested or not shown; ! = not active in a repeat; [ ] = dose if it differs, or a comment. Compounds with a hit are over-represented: about 19% of the library has one in this group of screens. Unless noted, the call rests on the fitted dose curve; in most records, active means well fitted curve in the direction sought with a large enough effect; inconclusive means small, poorly fitted or top-dose-only effect, or another doubt; inactive means no such curve, though single readings can be large; an effect the other way counts as inactive or inconclusive.

SMILES	TDP1 cell CPT	TDP1 cell noCPT	HT1080 IDH1KD tx	IL1B secr inh	HT1080NT lethal
CCOC(=O)c1c(S(=O)(=O)NCc2ccc(OC)cc2)c(C)n(C)c1C	0	0	0	0	0
COc1ccccc1-n1ccnc1SCC(=O)NC1CCCC1	0	0	0	0	0
CNS(=O)(=O)c1cc(-c2nnc(Nc3ccc(NC(C)=O)cc3)c3ccccc23)ccc1C	16µM	18µM	0	?	0
COc1ccc(-c2nn3c(-c4ccccc4)nnc3s2)cc1	?	?	0	-55.2	0
CCN1C(=O)[C@H]2[C@@H](c3ccc(C)cc3)N3C(=O)N(c4cccc(F)c4)C(=O)[C@@]3(C)[C@H]2C1=O	0	0	0	0	0
CC(NC(=O)Nc1cccc(Cl)c1)C(c1cccs1)N1CCCC1 (configuration not stated)	0	?	0	-54	0
COc1ccc(C2=NS(=O)(=O)N(C)C(C(=O)N3CCc4ccccc4C3)=C2)cc1OC	18.4µM	9.2µM	0	0	0
CC(C)(C)NC(=S)N/N=C\c1ccc(-c2ccc([N+](=O)[O-])cc2)o1	9.2µM	9.2µM	0	-	0
Cc1nn2cc(-c3cccc(Cl)c3)cnc2c1Cl	16.4µM	14.6µM	?	0	0
CCN(CC(=O)Nc1ccc2c(c1)OCCO2)S(=O)(=O)c1ccc(C)cc1	0	0	0	0	0
FC(F)(F)c1ccccc1-n1ccnc1	?	16µM!	0	0	0
CCc1ccc(CNC(=O)CN2C(=O)CSc3ccc(S(=O)(=O)N4CCOCC4)cc32)cc1	0	?	-	-	-
CC(N)C(=O)NC(C(=O)NC(C)C(=O)Nc1cccc2ccccc12)C(C)C (configuration not stated)	0	0	0	0	0
CC(Oc1ccccc1)C(=O)N=C1SC2CS(=O)(=O)CC2N1CCc1ccccc1 (configuration not stated)	0	0	0	0	0
CCC(C)c1ccccc1N1CC(C(=O)NCCC2=CCCCC2)CC1=O (configuration not stated)	18µM	16µM	0	0	0
COc1ccccc1CNc1ncc(-c2ccc(F)cc2)n1C	?	?	0	0	0
Cc1cccc2c1CCCC2=O	0	0	0	0	0
COC(=O)CNC(c1ccccc1)c1cc(Br)ccc1NC(=O)CCN1CCOCC1 (configuration not stated)	2.59µM	1.64µM	?	-55.4	0
CCn1c(=O)c2sccc2n(CC(=O)NC2CCCC2)c1=O	0	0	0	0	0
CN(CCCC1CCCC1)C(=O)c1cc(COc2ccc(F)cc2F)on1	?	?	0	-51.3	0
CCc1ccc(N2C(=O)C(Cl)=C(Nc3ccc(C(=O)N4CCCC4)cc3)C2=O)cc1	0	0	0	-92.3	0[9.24 µM]
O=C(CCc1nc2ccccc2c(=O)[nH]1)N1CCN(c2ccccc2Cl)CC1	20.6µM	16.4µM	0	0	0
COc1cc(S(=O)(=O)N2CCOCC2)cc(C(=O)OCC(=O)NCc2ccco2)c1OC	0	0	0	0	0
Cc1ccc(C)c(/C=N/NC(=S)NC(C)C)c1	5.8µM	5.8µM	0	0	0
Cc1cc(=O)n2nc(N3CCCC(C(=O)NCCc4ccc(Cl)cc4)C3)sc2n1 (configuration not stated)	?	?	0	0	0
SMILES	TDP1 cell CPT	TDP1 cell noCPT	HT1080 IDH1KD tx	IL1B secr inh	HT1080NT lethal
Cc1ccc(SCCNC(=O)c2ccccc2)cc1	0	0	0	0	0
O/N=C(\CN1CCCCC1)c1ccccc1	0	0	0	0	0
CC(C)(C)c1csc(NC(=O)c2ccccc2O)n1	0	?	?	-83	?
O=C(Nc1ccc(CN2CCS(=O)(=O)CC2)cc1)c1ccc(C(F)(F)F)cc1	?	20.6µM	0	0	?
CCc1ccc(NC(=O)C2CCC(CNS(=O)(=O)c3ccc4c(c3)C(C)(C)C(=O)N4C)CC2)cc1 (configuration not stated)	0	0	-	-	-
CCC1CN(C(=O)N2CCC(C(=O)NCCc3cc(OC)ccc3OC)CC2)c2ccccc2O1 (configuration not stated)	16µM	21µM	-	-	-
CCN(C(=O)COc1ccc2ccc(=O)oc2c1)C1CCCCC1	0	0	0	0	0
O=[N+]([O-])c1cc(Cl)cc2c1nc(NCCO)c1ccccc12	0	?	?	-82.9	?
COc1cc(=O)n2c(c1C(=O)N(C)Cc1ccsc1)CCN(Cc1cnn(C)c1C)CC2	0	0	-	-	-
CN1/C(=C/C=C(/C#N)C(N)=O)C(C)(C)c2ccccc21	2.6µM	3.3µM	5.8µM	0	5.8µM
Cc1cccc(NC(=S)N2CCN(S(=O)(=O)c3ccc(F)cc3)CC2)c1	0	0	0	0	0
CC(=O)N(Cc1cccnc1)c1nc2c(C)cccc2s1	?	0	-	-	-
O=C(CC1CC2CCC1C2)N1CCN(S(=O)(=O)c2ccccc2C(F)(F)F)CC1 (configuration not stated)	0	?	0	0	0
CCOC(=O)C#CC(CCc1ccccc1)OS(N)(=O)=O (configuration not stated)	?	?	0	-70	0
COc1ccc(/C=C(\C#N)c2nc(-c3cc4c(ccc5ccccc54)oc3=O)cs2)cc1O	2.9µM	3.3µM	-	-	-
Cn1cc(C[C@H](NC(=O)OC(C)(C)C)C(=O)N[C@@H](CO)Cc2ccccc2)c2ccccc21	18.4µM	?	0	0	0
Cc1nc(COc2ccc(C(=O)NCc3ccccc3CN3CCCCC3)cc2)cs1	?	23µM	0	0	0
O=C(NCCc1ccccc1)c1cnc(Cl)c(Cl)c1	0	?	0	-87	0
Nc1nc(N)nc(-c2cccc(Cl)c2)n1	?	0	0	0	0
COc1ccc(-n2c(O)c(C=Nc3ccccc3)c3ccccc3c2=O)cc1	?	0	0	0	0
Fc1ccccc1NC(=S)NN(Cc1ccccc1)c1ccccc1	?	?	?	0	11µM
CC(=O)c1cccc(NC(=O)C2CCCN(S(=O)(=O)c3ccc(F)cc3)C2)c1 (configuration not stated)	?	?	0	0	0
Cc1ccc(/C=C2\SC(N3CCCCC3)=NC2=O)cc1	?	?	0	-66	0
CCn1cc(C(=O)NCCC(C)C)c(=O)c2cc(S(=O)(=O)N3CCCCC3)ccc21	23.1µM	?	0	0	0

High-throughput results (PubChem)
